# From paper PMC7862700, “An all-to-all approach to the identification of sequence-specific readers for epigenetic DNA modifications on cytosine”
# Tests used:
# Assay in all cases: DAPPL (digital affinity profiling via proximity ligation, sequencing); 10 mM Tris-HCl pH 7.5, 50 mM NaCl, 1 mM DTT, 4% glycerol, room temperature, 30 min; GST-TFs on glutathione beads, 16-mer random dsDNA library, 0.1% formaldehyde crosslink after washing; high values mean tight binding
# FLI1 = molecular target: T1, FLI1 (Homo sapiens, UniProt Q01543 1-452); details: protein: recombinant; tags: N-terminal GST; dsDNA, one strand shown
# T1 sequence: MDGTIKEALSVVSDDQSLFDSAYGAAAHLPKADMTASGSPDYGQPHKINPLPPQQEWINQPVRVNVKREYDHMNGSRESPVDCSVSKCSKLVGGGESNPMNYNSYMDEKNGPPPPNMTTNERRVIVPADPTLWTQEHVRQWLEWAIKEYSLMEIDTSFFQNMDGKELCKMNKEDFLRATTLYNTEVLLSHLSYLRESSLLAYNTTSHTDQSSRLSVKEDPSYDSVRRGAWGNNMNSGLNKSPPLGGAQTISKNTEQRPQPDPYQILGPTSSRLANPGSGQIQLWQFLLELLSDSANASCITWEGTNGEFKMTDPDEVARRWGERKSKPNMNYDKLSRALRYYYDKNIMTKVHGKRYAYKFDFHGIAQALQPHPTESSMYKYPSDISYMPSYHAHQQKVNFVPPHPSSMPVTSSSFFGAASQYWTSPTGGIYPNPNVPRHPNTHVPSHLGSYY
# Method in brief: (§1)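 Human transcription factors fused to GST were expressed in yeast, captured on glutathione beads, given DNA barcodes and pooled with a GST-only negative control. Pools were incubated with 200 nmole of a 16-mer random double-stranded DNA library in Tris/NaCl/DTT/glycerol buffer at room temperature for 30 min. They were then washed, crosslinked with 0.1% formaldehyde, proximity-ligated (BsaI/T4 ligase, 1 h, 37 °C), PCR-amplified and sequenced on an Illumina NextSeq500. Binding signal is each 6-mer's read frequency for a factor divided by its frequency for the GST control.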
# ELK1 = molecular target: T2, ELK1 (Homo sapiens, UniProt P19419 1-428); details: protein: recombinant; tags: N-terminal GST; dsDNA, one strand shown
# T2 sequence: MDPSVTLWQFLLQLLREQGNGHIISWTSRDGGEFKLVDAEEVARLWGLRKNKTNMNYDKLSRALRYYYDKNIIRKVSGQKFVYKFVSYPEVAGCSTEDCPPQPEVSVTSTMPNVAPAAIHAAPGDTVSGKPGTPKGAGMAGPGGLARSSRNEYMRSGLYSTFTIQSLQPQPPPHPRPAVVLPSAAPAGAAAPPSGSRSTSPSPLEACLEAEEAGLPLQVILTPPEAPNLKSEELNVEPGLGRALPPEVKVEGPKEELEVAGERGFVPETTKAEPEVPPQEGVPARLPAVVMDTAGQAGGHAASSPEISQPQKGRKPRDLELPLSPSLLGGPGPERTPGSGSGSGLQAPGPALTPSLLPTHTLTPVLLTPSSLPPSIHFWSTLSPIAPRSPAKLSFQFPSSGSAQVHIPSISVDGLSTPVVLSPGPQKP
# Method in brief: as §1
# GABPA = molecular target: T3, GABPA (Homo sapiens, UniProt Q06546 1-454); details: protein: recombinant; tags: N-terminal GST; dsDNA, one strand shown
# T3 sequence: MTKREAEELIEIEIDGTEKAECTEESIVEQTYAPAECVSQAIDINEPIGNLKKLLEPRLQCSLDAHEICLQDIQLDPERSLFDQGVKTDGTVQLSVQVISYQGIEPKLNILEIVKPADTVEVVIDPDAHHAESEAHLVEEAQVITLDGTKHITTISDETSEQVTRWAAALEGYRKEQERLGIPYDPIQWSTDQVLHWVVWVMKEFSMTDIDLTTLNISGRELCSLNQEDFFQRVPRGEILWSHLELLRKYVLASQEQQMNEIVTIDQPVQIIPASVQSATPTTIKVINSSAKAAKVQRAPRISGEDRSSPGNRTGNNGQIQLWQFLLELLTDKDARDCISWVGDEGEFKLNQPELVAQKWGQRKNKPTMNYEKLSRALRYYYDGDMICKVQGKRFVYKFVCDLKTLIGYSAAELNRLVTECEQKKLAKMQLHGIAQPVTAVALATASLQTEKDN
# Method in brief: as §1
# ERG = molecular target: T4, ERG (Homo sapiens, UniProt P11308 1-479); details: protein: recombinant; tags: N-terminal GST; dsDNA, one strand shown
# T4 sequence: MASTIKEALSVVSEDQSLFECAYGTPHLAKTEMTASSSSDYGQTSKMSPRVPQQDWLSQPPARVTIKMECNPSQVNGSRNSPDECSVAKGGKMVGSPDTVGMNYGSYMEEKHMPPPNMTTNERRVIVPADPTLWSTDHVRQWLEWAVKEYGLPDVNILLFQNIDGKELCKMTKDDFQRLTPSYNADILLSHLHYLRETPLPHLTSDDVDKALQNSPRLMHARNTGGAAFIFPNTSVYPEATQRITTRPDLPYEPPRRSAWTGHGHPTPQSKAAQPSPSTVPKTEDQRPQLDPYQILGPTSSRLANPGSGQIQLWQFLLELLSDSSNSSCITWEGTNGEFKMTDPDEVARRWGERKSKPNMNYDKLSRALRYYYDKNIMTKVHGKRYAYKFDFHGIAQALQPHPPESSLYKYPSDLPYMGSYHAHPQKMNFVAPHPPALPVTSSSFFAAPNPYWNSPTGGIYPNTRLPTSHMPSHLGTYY
# Method in brief: as §1
# ELF1 = ELF1 (Homo sapiens, UniProt P32519 1-619); details: protein: recombinant; tags: N-terminal GST; dsDNA, one strand shown
# Method in brief: as §1
# EHF = molecular target: T5, EHF (Homo sapiens, UniProt Q9NZC4 1-300); details: protein: recombinant; tags: N-terminal GST; dsDNA, one strand shown
# T5 sequence: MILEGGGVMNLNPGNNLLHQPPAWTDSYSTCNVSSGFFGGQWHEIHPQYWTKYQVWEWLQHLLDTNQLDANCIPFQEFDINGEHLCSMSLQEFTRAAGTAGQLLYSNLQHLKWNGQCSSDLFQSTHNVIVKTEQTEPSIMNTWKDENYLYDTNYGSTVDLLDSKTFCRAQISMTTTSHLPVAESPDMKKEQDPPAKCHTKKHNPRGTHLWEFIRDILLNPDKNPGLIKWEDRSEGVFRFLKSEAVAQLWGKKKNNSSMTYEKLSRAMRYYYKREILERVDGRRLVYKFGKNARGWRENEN
# Method in brief: as §1
# SPI1 = SPI1 (Homo sapiens, UniProt P17947 1-270); details: protein: recombinant; tags: N-terminal GST; dsDNA, one strand shown
# Method in brief: as §1
# SPIB = SPIB (Homo sapiens, UniProt Q01892 1-262); details: protein: recombinant; tags: N-terminal GST; dsDNA, one strand shown
# Method in brief: as §1
# ELK3 = molecular target: T6, ELK3 (Homo sapiens, UniProt P41970 1-407); details: protein: recombinant; tags: N-terminal GST; dsDNA, one strand shown
# T6 sequence: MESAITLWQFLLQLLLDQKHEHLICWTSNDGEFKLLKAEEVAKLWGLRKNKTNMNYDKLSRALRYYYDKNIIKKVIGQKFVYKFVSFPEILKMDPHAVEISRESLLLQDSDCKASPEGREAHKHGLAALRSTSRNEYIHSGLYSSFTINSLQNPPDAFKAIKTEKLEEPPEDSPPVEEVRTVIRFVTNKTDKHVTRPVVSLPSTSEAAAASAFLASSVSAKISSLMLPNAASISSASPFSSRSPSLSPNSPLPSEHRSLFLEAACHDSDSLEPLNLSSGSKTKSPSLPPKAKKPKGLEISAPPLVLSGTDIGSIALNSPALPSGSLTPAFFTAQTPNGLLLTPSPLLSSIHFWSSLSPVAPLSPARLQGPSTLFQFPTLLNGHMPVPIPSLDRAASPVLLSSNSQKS
# Method in brief: as §1
# FEV = molecular target: T7, FEV (Homo sapiens, UniProt Q99581 1-238); details: protein: recombinant; tags: N-terminal GST; dsDNA, one strand shown
# T7 sequence: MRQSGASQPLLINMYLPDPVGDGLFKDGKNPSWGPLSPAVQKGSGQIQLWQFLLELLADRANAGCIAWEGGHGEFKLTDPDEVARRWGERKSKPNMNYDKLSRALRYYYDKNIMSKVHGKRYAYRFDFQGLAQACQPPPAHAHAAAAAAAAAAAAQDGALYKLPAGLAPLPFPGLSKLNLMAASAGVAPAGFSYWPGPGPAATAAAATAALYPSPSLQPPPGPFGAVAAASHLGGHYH
# Method in brief: as §1
# ETV5 = ETV5 (Homo sapiens, UniProt P41161 1-510); details: protein: recombinant; tags: N-terminal GST; dsDNA, one strand shown
# Method in brief: as §1
# HSF1 = HSF1 (Homo sapiens, UniProt Q00613 1-529); details: protein: recombinant; tags: N-terminal GST; chain copies: 3; dsDNA, one strand shown
# Method in brief: as §1
# SPIC = molecular target: T8, SPIC (Homo sapiens, UniProt Q8N5J4 1-248); details: protein: recombinant; tags: N-terminal GST; dsDNA, one strand shown
# T8 sequence: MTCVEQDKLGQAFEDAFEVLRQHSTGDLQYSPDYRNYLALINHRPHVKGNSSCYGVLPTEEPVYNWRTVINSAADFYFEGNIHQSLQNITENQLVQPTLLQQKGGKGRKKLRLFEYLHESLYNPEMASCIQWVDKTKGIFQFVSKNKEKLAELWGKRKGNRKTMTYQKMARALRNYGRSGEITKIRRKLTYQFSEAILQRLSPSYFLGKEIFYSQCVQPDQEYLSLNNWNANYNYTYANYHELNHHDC
# Method in brief: as §1
# ELF4 = ELF4 (Homo sapiens, UniProt Q99607 1-663); details: protein: recombinant; tags: N-terminal GST; dsDNA, one strand shown
# Method in brief: as §1
# ELK4 = molecular target: T9, ELK4 (Homo sapiens, UniProt P28324-2 1-405); details: protein: recombinant; tags: N-terminal GST; dsDNA, one strand shown
# T9 sequence: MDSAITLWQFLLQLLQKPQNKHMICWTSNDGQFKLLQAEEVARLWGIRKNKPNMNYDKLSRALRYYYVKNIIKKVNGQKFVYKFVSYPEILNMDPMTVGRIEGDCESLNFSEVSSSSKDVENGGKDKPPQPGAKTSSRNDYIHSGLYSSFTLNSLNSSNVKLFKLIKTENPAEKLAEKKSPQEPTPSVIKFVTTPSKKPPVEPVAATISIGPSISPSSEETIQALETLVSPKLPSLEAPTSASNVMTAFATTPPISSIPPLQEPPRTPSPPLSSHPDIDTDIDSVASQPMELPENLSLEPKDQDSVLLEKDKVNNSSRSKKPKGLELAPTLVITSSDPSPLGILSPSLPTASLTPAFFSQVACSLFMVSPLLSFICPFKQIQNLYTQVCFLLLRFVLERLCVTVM
# Method in brief: as §1
# ETV2 = molecular target: T10, ETV2 (Homo sapiens, UniProt O00321 1-342); details: protein: recombinant; tags: N-terminal GST; dsDNA, one strand shown
# T10 sequence: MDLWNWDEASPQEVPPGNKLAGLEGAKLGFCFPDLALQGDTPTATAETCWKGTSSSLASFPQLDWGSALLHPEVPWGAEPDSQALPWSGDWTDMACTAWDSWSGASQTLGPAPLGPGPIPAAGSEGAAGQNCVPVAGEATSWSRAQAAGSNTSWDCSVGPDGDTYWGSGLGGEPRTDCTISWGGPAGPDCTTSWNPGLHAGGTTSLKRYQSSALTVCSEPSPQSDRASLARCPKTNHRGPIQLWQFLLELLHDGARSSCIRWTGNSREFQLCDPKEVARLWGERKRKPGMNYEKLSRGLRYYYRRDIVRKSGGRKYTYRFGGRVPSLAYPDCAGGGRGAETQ
# Method in brief: as §1
# ELF3 = molecular target: T11, ELF3 (Homo sapiens, UniProt P78545 1-371); details: protein: recombinant; tags: N-terminal GST; dsDNA, one strand shown
# T11 sequence: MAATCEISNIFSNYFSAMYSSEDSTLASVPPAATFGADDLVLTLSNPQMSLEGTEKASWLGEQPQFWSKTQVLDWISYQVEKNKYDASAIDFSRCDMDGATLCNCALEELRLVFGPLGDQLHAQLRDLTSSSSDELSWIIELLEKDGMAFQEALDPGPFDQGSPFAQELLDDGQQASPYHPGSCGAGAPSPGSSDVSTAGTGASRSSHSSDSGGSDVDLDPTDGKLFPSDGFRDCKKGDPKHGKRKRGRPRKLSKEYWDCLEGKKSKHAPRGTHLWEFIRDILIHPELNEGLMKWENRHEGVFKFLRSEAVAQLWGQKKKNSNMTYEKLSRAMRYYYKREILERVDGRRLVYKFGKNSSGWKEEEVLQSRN
# Method in brief: as §1
# CRX = CRX (Homo sapiens, UniProt O43186 1-299); details: protein: recombinant; tags: N-terminal GST; dsDNA, one strand shown
# Method in brief: as §1
# ETV1 = ETV1 (Homo sapiens, UniProt P50549 1-477); details: protein: recombinant; tags: N-terminal GST; dsDNA, one strand shown
# Method in brief: as §1
# Chain of ELF1 (P32519 whole entry): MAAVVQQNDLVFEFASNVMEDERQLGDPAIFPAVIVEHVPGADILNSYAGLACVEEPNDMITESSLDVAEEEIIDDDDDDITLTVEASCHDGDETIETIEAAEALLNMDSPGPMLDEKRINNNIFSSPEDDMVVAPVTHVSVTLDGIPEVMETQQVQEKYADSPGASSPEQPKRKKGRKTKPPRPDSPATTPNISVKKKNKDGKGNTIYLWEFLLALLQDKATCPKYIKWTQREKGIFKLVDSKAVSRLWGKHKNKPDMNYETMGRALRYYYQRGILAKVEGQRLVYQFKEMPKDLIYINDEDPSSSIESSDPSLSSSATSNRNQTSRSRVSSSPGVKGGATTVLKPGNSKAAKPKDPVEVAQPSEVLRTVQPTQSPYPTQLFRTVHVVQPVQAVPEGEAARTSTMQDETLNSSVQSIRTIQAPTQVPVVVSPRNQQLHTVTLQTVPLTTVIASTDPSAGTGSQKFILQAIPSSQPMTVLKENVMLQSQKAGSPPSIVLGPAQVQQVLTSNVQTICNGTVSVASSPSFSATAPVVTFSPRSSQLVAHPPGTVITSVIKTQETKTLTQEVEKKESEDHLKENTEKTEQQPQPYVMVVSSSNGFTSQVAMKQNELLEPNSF
# Chain of HSF1 (Q00613 whole entry): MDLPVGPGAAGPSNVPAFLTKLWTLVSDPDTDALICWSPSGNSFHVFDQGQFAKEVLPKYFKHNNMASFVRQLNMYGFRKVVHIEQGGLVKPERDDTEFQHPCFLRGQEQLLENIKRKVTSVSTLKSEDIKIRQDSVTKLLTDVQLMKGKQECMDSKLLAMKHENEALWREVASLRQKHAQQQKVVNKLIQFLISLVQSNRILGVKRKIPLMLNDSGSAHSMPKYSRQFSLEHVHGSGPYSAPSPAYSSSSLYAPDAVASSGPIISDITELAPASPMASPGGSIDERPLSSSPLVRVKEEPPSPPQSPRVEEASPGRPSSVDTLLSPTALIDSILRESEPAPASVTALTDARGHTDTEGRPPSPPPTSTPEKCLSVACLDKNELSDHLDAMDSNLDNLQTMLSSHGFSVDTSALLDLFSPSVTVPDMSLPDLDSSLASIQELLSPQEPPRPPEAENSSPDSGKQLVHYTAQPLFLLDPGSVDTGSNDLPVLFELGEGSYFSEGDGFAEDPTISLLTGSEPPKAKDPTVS
# Chain of CRX (O43186 whole entry): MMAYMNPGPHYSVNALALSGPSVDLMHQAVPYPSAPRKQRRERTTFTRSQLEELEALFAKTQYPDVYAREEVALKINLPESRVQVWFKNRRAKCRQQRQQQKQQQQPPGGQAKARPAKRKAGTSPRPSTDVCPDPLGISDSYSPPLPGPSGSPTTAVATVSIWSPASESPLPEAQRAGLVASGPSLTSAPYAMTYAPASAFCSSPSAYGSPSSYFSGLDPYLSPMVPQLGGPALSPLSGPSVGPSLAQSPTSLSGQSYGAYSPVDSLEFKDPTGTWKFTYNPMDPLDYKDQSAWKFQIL
# Chain of ETV1 (P50549 whole entry): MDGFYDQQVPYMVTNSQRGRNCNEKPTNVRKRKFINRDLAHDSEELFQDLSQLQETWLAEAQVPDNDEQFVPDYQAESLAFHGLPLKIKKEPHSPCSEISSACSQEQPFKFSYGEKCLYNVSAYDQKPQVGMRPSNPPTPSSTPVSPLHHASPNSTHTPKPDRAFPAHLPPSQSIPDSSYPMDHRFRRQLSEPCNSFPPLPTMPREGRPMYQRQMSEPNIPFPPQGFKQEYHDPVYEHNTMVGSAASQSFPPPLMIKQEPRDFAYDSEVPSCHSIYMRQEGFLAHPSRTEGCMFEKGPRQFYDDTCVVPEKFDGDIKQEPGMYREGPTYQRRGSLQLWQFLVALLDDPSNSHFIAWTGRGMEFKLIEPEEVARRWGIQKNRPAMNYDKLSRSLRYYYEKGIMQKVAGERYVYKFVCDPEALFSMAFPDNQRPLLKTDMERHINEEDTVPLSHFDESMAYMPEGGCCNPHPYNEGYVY
# Chain of ETV5 (P41161 whole entry): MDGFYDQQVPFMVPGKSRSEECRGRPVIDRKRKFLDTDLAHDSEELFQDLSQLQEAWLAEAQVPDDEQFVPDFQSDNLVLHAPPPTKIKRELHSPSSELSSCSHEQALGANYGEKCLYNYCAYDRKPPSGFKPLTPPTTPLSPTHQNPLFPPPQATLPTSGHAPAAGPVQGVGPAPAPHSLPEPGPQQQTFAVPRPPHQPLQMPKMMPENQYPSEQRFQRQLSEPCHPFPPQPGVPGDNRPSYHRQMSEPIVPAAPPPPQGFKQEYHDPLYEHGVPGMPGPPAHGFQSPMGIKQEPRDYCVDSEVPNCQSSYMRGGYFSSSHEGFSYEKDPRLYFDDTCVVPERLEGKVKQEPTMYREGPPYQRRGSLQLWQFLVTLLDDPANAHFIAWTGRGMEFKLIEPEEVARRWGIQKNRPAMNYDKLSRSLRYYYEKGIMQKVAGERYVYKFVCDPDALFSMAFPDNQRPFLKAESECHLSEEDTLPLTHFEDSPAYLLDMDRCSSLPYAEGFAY
# Chain of ELF4 (Q99607 whole entry): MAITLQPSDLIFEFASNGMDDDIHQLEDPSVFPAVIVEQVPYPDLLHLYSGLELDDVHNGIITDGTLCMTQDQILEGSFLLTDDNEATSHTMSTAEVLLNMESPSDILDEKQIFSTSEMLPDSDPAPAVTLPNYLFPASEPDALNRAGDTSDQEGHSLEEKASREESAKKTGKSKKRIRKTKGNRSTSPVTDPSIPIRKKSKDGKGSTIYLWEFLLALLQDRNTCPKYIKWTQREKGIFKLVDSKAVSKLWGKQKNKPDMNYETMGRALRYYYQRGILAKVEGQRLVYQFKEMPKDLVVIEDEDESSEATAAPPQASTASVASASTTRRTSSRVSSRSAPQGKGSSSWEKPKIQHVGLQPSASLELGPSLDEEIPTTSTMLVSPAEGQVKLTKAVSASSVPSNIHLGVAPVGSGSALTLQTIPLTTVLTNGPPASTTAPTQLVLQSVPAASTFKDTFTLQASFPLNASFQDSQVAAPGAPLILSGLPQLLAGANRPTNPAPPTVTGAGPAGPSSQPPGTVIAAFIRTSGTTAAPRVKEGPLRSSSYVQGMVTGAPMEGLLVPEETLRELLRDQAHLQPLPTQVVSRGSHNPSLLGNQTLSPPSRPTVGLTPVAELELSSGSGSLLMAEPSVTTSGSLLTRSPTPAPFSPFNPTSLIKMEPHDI
# Chain of SPIB (Q01892 whole entry): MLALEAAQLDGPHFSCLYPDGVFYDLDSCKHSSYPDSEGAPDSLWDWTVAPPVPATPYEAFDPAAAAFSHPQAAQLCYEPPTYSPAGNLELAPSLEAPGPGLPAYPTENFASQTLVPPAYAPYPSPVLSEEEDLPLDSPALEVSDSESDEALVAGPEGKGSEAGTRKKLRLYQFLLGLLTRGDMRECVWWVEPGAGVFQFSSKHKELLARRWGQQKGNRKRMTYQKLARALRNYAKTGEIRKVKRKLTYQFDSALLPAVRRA
sequence,measurement,setting,value
ATGATG,binding signal,FLI1,"1.39 fold enrichment (6-mer frequency, TF over GST control)"
same,binding signal,ELK1,"1.35 fold enrichment (6-mer frequency, TF over GST control)"
same,binding signal,GABPA,"1.33 fold enrichment (6-mer frequency, TF over GST control)"
same,binding signal,ERG,"1.18 fold enrichment (6-mer frequency, TF over GST control)"
same,binding signal,ELF1,"1.36 fold enrichment (6-mer frequency, TF over GST control)"
same,binding signal,EHF,"1.4 fold enrichment (6-mer frequency, TF over GST control)"
same,binding signal,SPI1,"1.24 fold enrichment (6-mer frequency, TF over GST control)"
same,binding signal,SPIB,"1.35 fold enrichment (6-mer frequency, TF over GST control)"
same,binding signal,ELK3,"1.53 fold enrichment (6-mer frequency, TF over GST control)"
same,binding signal,FEV,"1.27 fold enrichment (6-mer frequency, TF over GST control)"
same,binding signal,ETV5,"1.33 fold enrichment (6-mer frequency, TF over GST control)"
same,binding signal,HSF1,"1.24 fold enrichment (6-mer frequency, TF over GST control)"
same,binding signal,SPIC,"1.35 fold enrichment (6-mer frequency, TF over GST control)"
same,binding signal,ELF4,"1.37 fold enrichment (6-mer frequency, TF over GST control)"
same,binding signal,ELK4,"1.38 fold enrichment (6-mer frequency, TF over GST control)"
same,binding signal,ETV2,"1.47 fold enrichment (6-mer frequency, TF over GST control)"
same,binding signal,ELF3,"1.38 fold enrichment (6-mer frequency, TF over GST control)"
same,binding signal,CRX,"1.21 fold enrichment (6-mer frequency, TF over GST control)"
same,binding signal,ETV1,"1.24 fold enrichment (6-mer frequency, TF over GST control)"
